A selection: hits, their analogues and other compounds. The true share with any hit is near 32%.
CYP2C19 activ: cytochrome P450 2C19 (human) activation | recombinant CYP2C19, luciferin-H EGE luminescence; stronger effect = higher value; 0 = fully inhibited enzyme, 1 = untreated enzyme | activation factor at 5 µM | 96,000 tested, under 10 active | AID 1025;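 active = activation factor of at least 2 at 5 µM in the primary screen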;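 note: 0 = wells with 2.5 mM tranylcypromine and 1 = vehicle-only wells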
Target sequence (P33261 whole entry, looked up): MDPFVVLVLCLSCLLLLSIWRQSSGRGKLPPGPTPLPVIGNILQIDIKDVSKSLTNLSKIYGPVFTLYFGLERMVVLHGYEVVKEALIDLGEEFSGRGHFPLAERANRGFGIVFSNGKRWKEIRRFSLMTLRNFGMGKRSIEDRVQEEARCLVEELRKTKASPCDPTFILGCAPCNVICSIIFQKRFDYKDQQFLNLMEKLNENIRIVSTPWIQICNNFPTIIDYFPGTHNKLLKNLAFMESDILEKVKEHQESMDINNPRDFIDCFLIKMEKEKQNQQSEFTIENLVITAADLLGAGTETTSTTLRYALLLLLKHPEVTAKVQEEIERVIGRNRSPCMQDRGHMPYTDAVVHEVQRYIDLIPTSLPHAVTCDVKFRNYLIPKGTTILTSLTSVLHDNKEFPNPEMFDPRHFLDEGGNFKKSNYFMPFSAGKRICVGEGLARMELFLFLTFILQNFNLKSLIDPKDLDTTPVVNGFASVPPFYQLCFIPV
PostGolgi yeast: growth inhibition of a yeast mutant, post-Golgi transport screen. inhibition, % at 10 µM. AID 739. post-Golgi transport phenotypic cell assay. 0.9% of 98,000 active;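 note: yeast cells grown in 1536-well plates; yeast grown about 18 h at 30C before absorbance read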
CYP2C19 inhib: blocks human cytochrome P450 2C19; CYP2C19 Supersomes, luciferin-H EGE luminescence, 30 min; 21% of 96,000 active; P33261; AID 778; inhibition, % at 5 µM;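 active = CYP2C19 inhibition above a set limit at 5 µM in the primary screen, cut at about 50% in these data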;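 note: plate controls were negative control wells for no effect and 2.5 mM tranylcypromine positive control for full effect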
PostGolgi ctrl: yeast control strain growth, post-Golgi counter-screen | efflux-deficient yeast background strain, growth absorbance A615, 16 h | 5% of 98,000 active | inhibition, % at 10 µM
CYP2C9 activ: activators of human CYP2C9; AID 1024; activation factor at 5 µM; P11712; 1.4% of 96,000 active; recombinant CYP2C9, luciferin-H conversion, luminescence; stronger effect = higher value; factor 1 = untreated enzyme, 0 = blocked;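 active = activation factor of 2 or more for CYP2C9 at a 5 µM dose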;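 note: 0 = sulfaphenazole-blocked wells and 1 = vehicle-only wells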
CYP2C9 inhib: blocks human cytochrome P450 2C9. CYP2C9 Supersomes, luciferin-H conversion, luminescence. inhibition, % at 5 µM. 20% of 96,000 active;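 active = blocking of liver enzyme CYP2C9 beyond about 50% at 5 µM, limit read from the data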
The depositor's hits bear a star; . = not tested or not shown. Cut-off read from the data, not from the text of the source, unless noted: active = inhibition above about 30%; inactive = the rest.

SMILES	CYP2C19 activ	PostGolgi yeast	CYP2C19 inhib	PostGolgi ctrl	CYP2C9 activ	CYP2C9 inhib
CCOC(=O)C(C)Oc1cc(C)cc2oc(=O)c3c(c12)CCCC3 (configuration not stated)	0.5	5	49	18	0.2	78*
CC(C)(C)NC(=O)Cn1cc(C(=O)c2ccccc2F)c2ccccc21	0.6	10	38	6	0.6	38
CC(=NCc1ccco1)c1c(O)n(-c2ccccc2)c(=O)[nH]c1=O	0.4	1	56*	20	0.9	12
CCC(C)NC(=O)c1c(N)n(Cc2ccc3c(c2)OCO3)c2nc3ccccc3nc12 (configuration not stated)	0.9	10	9	10	0.3	67*
Cn1c(O)c(C=NC2CC3CCC2(C)C3(C)C)c(=O)[nH]c1=O (configuration not stated)	0.8	-4	16	1	0.6	39
c1ccc2c(CNC3CCCCCC3)c[nH]c2c1	0.8	-4	22	5	0.9	8
CCOC(=O)N(CC)c1ccc(C(O)(C(=O)OC)C(F)(F)F)cc1 (configuration not stated)	0.4	2	64*	3	0.7	34
Cn1c(=O)cc(OCC(=O)N2CCN(Cc3ccc4c(c3)OCO4)CC2)c2ccccc21	0.5	-4	55*	5	0.3	72*
Cc1ccccc1OCCN=Cc1c(O)n(C)c(=O)n(C)c1=O	0.4	-11	64*	12	0.7	27
COc1cc(OC)c(OC)cc1CNCCc1ccc(OC)c(OC)c1	1.1	-4	-8	3	1	-3
O=C(Cc1cccs1)N1CCC2(CC1)OCCO2	0.2	3	80*	21	1.1	-14
Cc1cccnc1-n1c(CN2C(=O)c3ccccc3C2=O)nc2ccccc2c1=O	1.1	8	-6	12	0.6	40
CN1C(=O)C(=Cc2ccccc2Oc2ccc(Cl)c(F)c2)C(=O)N(C)C1=O	0.9	0	7	4	0.4	57*
NC(=O)CN1C2CCC1CC(NC(=O)C1CC1)C2 (configuration not stated)	1.1	5	-12	4	1.2	-17
CN1CCc2nc3ccc(F)cc3c(C(N)=O)c2C1	1.1	-2	-9	10	1	0
CCc1cc2c(s1)NC(=O)CN=C2c1cccs1	0.6	27	44	19	0.6	39
CC(=O)C1C2c3ccccc3OC1(C)N=c1s/c(=C/c3cnn(C)c3)c(=O)n12 (configuration not stated)	0.9	2	6	11	0.7	26
CCOC(=O)c1nc2ccccc2c(=O)n1-c1ccc(C)cc1	0.5	0	46	12	0.4	55*
Cn1c(=O)cc(OCC(=O)N2CCC3(CC2)OCCO3)c2ccccc21	0.7	-6	34	10	1.4	-39
CCCCC1(CCCC)C(=O)NC(=Nc2cccc(C)c2)NC1=O	0.4	47*	61*	7	0.4	60*
COc1ccc(CN2CCN(C(=O)COc3cccc(C)c3)CC2)c(OC)c1	0.9	-7	12	5	1	-3
Cc1cccn2c(=O)c3c(nc12)N1CCC(Cc2ccccc2)CC1C1(C3)C(=O)N(C)C(=O)N(C)C1=O (configuration not stated)	0.6	-4	42	23	0.1	91*
Cc1ccc(C)c(NC(=O)CSc2nnc([C@@H](N)Cc3c[nH]c4ccccc34)o2)c1	0.6	.	43	.	0.8	22
CCC(=O)c1cn(Cc2ccccc2C#N)c2ccccc12	0.2	7	76*	31*	0.5	52*
CCCCn1c(O)c(C=NC2CC3CCC2(C)C3(C)C)c(=O)[nH]c1=O (configuration not stated)	0.9	5	11	63*	0.6	38
SMILES	CYP2C19 activ	PostGolgi yeast	CYP2C19 inhib	PostGolgi ctrl	CYP2C9 activ	CYP2C9 inhib
CC(C)C/C(=N/O)c1c[nH]c2ccccc12	0.2	-8	77*	10	0.4	59*
CSc1nnc(C2CCNCC2)n1C	1.2	4	-22	7	1.1	-12
CCN1CCN(c2ncnc3ccc(Br)cc23)CC1	1	-4	2	32*	1.2	-22
CC1(C)COC(Nc2cccc(Cl)c2)=N1	0.9	2	12	0	0.2	76*
CN1C(=O)/C(=C/c2cccn2-c2ccc3ccccc3c2)C(=O)NC1=S	1.2	98*	-18	4	1	-2
O=C1c2ccccc2C2(c3ccc(Cl)cc3)NCCN12 (configuration not stated)	0.7	7	30	1	1	2
Cc1nc2c(c(C)nn2-c2ccccc2)c(C)c1CCC(=O)N1CCC2(CC1)OCCO2	0.8	8	16	34*	0.9	5
Clc1cnc(Oc2ccc(Oc3ncc(Cl)cc3Cl)cc2)c(Cl)c1	0.9	-3	5	8	1.9	-94
CCC(C)N=Cc1c(O)n(-c2ccccc2)c(=O)[nH]c1=O (configuration not stated)	0.7	4	27	8	0.9	13
CCCCCCn1c(O)c(C=NC2CCN(Cc3ccccc3)CC2)c(=O)[nH]c1=O	0.7	-4	26	7	0.3	73*
OCC12COC3c4ccccc4C(OC1)N32 (configuration not stated)	0.9	-1	6	15	1	-5
O=P(C(c1ccc2c(c1)OCO2)N1CCOCC1)(N1CCOCC1)N1CCOCC1 (configuration not stated)	.	5	.	-6	.	.
CSc1ncc(Cl)c(C(=O)O)n1	0.7	1	27	12	0.9	9
O=C(N/N=C1/CN2CCC1CC2)c1cccc(O)c1	0.9	-1	11	6	1	1
CN(C)C(=O)Oc1cccc2c(OC(=O)N(C)C)cccc12	1.1	-6	-10	-1	0.8	21
Clc1cccc(Cl)c1C1N2CCCN12 (configuration not stated)	0.9	-8	11	-1	0.9	14
O=[N+]([O-])c1ccccc1CNCCc1ccc(F)cc1	0.1	-2	86*	-6	1	-3
CC1=CC(=O)C2=C(C)CC(O)C3C(C)C(=O)OC3C12 (configuration not stated)	1	-6	-1	-3	1.1	-15
FC(F)(F)c1cccc(-n2nnnc2C2(N3CCOCC3)CCCCC2)c1	0.4	-8	57*	-4	0.7	26
Cc1cc(OCC(=O)OC(C)C)c2c3c(c(=O)oc2c1)CCCC3	0.9	9	6	17	0.7	28
CCOCCCNC(=O)CN1C2CCC1CC(O)(c1ccc(OC)cc1)C2 (configuration not stated)	1	9	2	4	1.1	-6

Source: PubChem
